Test results taken from publication PMC7862700, “An all-to-all approach to the identification of sequence-specific readers for epigenetic DNA modifications on cytosine”.

Columns and labels:
Assay in all cases: DAPPL (digital affinity profiling via proximity ligation, sequencing); 10 mM Tris-HCl pH 7.5, 50 mM NaCl, 1 mM DTT, 4% glycerol, room temperature, 30 min; GST-TFs on glutathione beads, 16-mer random dsDNA library, 0.1% formaldehyde crosslink after washing; high values mean tight binding
Settings in all cases: protein: recombinant; tags: N-terminal GST; dsDNA, one strand shown
FLI1 = target: T1, FLI1 (Homo sapiens, UniProt Q01543 1-452)
T1 sequence: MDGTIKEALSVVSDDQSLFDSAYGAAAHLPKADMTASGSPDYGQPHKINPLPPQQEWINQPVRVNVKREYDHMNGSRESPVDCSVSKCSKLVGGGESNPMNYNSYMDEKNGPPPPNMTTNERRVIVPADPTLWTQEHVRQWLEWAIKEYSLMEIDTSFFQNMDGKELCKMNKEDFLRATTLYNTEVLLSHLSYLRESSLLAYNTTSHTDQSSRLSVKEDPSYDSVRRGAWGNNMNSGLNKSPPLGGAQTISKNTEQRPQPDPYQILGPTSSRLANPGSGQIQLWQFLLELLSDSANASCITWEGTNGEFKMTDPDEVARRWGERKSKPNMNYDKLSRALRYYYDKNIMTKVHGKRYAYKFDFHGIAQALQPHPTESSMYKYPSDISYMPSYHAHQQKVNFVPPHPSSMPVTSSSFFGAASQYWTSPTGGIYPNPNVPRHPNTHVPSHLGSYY
Procedure, shortened: (§1)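 Human transcription factors carrying a GST fusion were produced in yeast, bound to glutathione beads, tagged with DNA barcodes and pooled together with a tag-only sample. Each pool was held with 200 nmole of a random double-stranded 16-mer DNA library in Tris/NaCl/DTT/glycerol buffer for 30 min at room temperature, then washed, crosslinked in 0.1% formaldehyde, proximity-ligated with BsaI/T4 ligase (1 h, 37 °C), PCR-amplified and sequenced on an Illumina NextSeq500. Binding signal is the read frequency of each hexamer for a given factor divided by its frequency in the tag-only sample.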

ELK1 = target: T2, ELK1 (Homo sapiens, UniProt P19419 1-428)
T2 sequence: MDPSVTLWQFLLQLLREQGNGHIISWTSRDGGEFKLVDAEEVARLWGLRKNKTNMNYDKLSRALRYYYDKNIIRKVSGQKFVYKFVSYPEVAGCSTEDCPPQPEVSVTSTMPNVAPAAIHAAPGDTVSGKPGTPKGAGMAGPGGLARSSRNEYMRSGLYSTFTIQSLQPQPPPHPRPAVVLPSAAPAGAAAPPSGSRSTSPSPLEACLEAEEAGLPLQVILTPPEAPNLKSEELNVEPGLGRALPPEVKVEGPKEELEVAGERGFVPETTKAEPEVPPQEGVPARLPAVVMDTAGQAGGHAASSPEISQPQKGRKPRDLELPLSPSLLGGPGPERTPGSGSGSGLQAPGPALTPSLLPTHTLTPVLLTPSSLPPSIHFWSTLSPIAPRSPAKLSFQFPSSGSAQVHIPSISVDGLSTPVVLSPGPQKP
Procedure, shortened: as §1

GABPA = target: T3, GABPA (Homo sapiens, UniProt Q06546 1-454)
T3 sequence: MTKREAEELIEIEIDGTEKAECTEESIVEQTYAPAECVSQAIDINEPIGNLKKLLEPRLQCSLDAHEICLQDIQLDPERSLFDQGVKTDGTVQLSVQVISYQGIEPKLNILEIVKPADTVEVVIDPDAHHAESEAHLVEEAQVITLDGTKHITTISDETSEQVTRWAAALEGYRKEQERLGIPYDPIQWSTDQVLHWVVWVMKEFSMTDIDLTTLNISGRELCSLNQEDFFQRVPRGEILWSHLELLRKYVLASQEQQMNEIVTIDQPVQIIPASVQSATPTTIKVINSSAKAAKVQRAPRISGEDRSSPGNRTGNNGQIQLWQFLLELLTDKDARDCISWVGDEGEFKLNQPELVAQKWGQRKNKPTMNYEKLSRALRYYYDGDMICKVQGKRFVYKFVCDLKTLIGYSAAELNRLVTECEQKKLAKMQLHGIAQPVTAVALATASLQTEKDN
Procedure, shortened: as §1

ERG = target: T4, ERG (Homo sapiens, UniProt P11308 1-479)
T4 sequence: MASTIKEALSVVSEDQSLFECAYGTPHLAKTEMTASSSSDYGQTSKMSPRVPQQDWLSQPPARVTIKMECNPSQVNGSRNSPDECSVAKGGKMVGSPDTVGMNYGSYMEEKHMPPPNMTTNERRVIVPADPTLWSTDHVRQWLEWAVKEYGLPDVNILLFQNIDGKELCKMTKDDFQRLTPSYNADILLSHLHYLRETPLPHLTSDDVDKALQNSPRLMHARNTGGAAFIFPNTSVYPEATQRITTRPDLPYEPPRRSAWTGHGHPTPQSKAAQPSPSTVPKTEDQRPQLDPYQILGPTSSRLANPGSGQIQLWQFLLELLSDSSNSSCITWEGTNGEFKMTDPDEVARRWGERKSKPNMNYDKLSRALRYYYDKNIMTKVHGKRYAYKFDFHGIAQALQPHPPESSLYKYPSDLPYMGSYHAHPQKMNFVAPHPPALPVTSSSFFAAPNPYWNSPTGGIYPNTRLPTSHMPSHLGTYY
Procedure, shortened: as §1

ELF1 = ELF1 (Homo sapiens, UniProt P32519 1-619)
Procedure, shortened: as §1

EHF = target: T5, EHF (Homo sapiens, UniProt Q9NZC4 1-300)
T5 sequence: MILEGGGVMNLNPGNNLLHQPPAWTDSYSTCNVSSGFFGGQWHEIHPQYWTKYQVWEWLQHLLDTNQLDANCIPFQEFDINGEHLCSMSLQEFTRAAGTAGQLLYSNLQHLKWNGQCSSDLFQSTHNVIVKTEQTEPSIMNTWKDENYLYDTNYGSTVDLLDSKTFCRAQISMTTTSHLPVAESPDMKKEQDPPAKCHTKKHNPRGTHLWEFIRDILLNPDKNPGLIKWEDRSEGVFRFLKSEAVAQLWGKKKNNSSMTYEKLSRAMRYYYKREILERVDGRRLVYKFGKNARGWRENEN
Procedure, shortened: as §1

SPI1 = SPI1 (Homo sapiens, UniProt P17947 1-270)
Procedure, shortened: as §1

SPIB = SPIB (Homo sapiens, UniProt Q01892 1-262)
Procedure, shortened: as §1

ELK3 = target: T6, ELK3 (Homo sapiens, UniProt P41970 1-407)
T6 sequence: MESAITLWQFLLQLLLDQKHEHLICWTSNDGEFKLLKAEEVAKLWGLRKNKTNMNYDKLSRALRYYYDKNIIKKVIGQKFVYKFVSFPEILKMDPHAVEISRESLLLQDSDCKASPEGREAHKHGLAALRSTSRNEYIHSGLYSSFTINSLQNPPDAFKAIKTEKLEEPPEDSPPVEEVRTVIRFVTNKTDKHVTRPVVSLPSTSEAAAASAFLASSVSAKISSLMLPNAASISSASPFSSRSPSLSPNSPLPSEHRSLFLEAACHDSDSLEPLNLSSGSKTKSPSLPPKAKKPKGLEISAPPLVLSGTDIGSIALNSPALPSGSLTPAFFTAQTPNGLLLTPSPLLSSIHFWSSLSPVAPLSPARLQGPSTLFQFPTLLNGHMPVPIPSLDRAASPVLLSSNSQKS
Procedure, shortened: as §1

FEV = target: T7, FEV (Homo sapiens, UniProt Q99581 1-238)
T7 sequence: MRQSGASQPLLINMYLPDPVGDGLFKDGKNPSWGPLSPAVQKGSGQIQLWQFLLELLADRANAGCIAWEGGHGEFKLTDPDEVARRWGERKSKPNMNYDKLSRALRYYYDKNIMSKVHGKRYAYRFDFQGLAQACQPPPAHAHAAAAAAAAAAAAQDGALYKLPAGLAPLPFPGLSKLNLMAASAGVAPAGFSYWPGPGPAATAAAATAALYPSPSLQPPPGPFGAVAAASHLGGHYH
Procedure, shortened: as §1

ETV5 = ETV5 (Homo sapiens, UniProt P41161 1-510)
Procedure, shortened: as §1

ELF4 = ELF4 (Homo sapiens, UniProt Q99607 1-663)
Procedure, shortened: as §1

ETV1 = ETV1 (Homo sapiens, UniProt P50549 1-477)
Procedure, shortened: as §1

ERF = target: T8, ERF (Homo sapiens, UniProt P50548 1-548)
T8 sequence: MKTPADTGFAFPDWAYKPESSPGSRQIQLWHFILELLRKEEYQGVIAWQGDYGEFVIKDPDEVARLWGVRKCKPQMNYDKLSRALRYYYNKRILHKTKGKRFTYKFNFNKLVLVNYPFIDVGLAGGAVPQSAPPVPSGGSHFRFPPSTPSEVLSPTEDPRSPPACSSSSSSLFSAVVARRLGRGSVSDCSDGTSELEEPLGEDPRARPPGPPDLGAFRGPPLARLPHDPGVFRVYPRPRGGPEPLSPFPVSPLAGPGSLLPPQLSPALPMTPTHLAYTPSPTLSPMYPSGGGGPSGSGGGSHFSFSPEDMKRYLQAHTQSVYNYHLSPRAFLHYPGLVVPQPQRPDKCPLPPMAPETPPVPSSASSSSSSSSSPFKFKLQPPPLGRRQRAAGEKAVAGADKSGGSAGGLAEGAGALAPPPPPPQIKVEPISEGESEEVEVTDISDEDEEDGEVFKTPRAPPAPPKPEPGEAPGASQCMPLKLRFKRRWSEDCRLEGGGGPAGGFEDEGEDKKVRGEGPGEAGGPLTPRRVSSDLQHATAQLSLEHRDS
Procedure, shortened: as §1

ETS2 = target: T9, ETS2 (Homo sapiens, UniProt P15036 1-469)
T9 sequence: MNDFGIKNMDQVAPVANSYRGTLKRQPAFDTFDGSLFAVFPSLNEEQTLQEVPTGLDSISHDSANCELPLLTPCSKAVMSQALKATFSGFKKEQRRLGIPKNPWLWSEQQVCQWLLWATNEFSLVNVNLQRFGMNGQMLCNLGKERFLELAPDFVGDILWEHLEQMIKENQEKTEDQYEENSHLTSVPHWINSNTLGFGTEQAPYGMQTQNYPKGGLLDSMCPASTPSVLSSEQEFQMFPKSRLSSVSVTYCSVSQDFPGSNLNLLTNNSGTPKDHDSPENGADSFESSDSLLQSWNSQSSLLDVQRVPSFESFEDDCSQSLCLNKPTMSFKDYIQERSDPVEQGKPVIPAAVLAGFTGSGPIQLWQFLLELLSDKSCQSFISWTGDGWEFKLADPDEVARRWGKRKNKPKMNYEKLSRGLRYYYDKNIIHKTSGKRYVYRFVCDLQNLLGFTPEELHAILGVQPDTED
Procedure, shortened: as §1

SPDEF = target: T10, SPDEF (Homo sapiens, UniProt O95238 1-335)
T10 sequence: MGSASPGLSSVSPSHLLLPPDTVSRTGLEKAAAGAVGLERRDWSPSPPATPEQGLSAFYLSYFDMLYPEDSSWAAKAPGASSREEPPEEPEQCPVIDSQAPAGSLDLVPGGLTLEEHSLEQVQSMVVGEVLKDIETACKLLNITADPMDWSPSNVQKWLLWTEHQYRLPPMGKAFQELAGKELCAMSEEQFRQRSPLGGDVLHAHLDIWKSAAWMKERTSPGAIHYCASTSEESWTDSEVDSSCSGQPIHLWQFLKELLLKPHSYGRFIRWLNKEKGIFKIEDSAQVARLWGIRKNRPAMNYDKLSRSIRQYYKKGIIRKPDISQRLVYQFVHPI
Procedure, shortened: as §1

ETV6 = ETV6 (Homo sapiens, UniProt P41212 1-452)
Procedure, shortened: as §1

Sequence of ETV6 (P41212 whole entry): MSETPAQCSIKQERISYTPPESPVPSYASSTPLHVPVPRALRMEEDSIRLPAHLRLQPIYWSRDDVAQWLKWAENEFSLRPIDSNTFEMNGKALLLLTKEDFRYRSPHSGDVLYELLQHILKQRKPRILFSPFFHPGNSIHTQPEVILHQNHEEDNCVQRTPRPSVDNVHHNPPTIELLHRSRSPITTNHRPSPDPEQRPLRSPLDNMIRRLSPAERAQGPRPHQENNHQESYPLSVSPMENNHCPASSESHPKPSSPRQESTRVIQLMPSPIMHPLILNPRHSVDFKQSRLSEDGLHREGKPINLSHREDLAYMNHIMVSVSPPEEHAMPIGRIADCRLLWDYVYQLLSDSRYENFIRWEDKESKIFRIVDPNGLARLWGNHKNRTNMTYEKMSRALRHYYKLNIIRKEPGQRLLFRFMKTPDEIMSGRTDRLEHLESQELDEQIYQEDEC
Sequence of ETV5 (P41161 whole entry): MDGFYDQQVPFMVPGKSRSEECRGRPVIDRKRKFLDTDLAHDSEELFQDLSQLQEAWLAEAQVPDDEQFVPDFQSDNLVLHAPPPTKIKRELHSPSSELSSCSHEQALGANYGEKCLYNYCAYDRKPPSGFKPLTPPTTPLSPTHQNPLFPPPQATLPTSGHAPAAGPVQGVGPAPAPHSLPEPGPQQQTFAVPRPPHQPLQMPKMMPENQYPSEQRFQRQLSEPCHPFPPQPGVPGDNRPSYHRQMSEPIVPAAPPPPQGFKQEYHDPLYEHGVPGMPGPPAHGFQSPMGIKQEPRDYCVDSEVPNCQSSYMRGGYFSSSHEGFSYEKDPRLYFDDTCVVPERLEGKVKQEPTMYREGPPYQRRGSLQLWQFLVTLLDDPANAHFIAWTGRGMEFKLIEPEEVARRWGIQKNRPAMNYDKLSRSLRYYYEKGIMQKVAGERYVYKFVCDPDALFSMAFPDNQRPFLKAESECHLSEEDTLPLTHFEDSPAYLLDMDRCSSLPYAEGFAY
Sequence of ETV1 (P50549 whole entry): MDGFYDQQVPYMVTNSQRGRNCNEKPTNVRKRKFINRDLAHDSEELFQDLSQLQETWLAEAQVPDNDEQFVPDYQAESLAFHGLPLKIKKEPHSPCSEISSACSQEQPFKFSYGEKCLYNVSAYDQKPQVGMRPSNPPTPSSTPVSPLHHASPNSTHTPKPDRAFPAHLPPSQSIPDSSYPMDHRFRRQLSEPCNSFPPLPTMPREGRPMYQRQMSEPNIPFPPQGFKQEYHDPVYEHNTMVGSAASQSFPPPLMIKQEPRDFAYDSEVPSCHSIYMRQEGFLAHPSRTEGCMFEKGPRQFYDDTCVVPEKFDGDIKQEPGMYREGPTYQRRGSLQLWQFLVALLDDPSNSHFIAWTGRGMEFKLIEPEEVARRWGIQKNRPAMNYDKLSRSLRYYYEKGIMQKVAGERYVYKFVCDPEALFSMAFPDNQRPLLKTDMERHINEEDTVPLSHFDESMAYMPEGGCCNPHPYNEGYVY
Sequence of ELF4 (Q99607 whole entry): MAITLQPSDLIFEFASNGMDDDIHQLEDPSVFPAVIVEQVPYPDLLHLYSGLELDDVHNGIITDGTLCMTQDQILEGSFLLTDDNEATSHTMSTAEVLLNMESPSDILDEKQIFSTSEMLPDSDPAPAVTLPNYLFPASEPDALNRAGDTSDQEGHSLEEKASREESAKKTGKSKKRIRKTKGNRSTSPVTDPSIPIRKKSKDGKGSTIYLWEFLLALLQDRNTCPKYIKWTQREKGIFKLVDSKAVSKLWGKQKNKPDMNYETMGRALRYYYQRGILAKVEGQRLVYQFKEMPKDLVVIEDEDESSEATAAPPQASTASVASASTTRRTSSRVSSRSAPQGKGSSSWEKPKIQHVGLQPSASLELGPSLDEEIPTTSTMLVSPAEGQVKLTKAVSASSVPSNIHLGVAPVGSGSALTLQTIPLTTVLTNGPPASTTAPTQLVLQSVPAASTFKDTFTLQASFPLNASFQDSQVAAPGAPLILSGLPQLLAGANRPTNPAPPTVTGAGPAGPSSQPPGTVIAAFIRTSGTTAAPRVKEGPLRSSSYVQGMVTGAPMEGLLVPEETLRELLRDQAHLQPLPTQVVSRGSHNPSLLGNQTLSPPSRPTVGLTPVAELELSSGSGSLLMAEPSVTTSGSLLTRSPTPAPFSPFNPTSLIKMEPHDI
Sequence of ELF1 (P32519 whole entry): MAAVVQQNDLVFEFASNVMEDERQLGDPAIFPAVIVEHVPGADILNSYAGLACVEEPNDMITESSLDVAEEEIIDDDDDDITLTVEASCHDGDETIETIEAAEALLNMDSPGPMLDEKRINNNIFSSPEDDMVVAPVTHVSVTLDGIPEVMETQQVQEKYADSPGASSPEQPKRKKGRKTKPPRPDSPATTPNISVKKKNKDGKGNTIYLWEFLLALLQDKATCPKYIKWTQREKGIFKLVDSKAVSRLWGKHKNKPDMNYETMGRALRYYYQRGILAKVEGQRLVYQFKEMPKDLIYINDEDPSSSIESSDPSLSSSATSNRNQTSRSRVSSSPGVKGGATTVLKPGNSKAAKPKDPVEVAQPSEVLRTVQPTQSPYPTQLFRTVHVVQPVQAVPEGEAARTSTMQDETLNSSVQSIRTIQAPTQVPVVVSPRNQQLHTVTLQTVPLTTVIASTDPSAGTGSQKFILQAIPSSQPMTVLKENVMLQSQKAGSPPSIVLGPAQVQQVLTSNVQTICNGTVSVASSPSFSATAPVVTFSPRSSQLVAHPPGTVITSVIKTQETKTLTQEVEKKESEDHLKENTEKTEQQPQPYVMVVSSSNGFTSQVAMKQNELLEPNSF
Sequence of SPIB (Q01892 whole entry): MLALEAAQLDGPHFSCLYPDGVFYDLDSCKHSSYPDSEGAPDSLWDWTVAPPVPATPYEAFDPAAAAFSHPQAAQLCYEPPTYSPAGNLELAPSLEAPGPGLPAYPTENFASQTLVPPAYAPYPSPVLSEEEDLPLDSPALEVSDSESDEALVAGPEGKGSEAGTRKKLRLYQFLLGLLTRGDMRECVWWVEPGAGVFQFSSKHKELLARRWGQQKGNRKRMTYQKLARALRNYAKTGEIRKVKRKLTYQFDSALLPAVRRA

CATACA
binding signal (FLI1): 1.11 fold enrichment (6-mer frequency, TF over GST control) | binding signal (ELK1): 1.04 fold enrichment (6-mer frequency, TF over GST control) | binding signal (GABPA): 1.08 fold enrichment (6-mer frequency, TF over GST control) | binding signal (ERG): 1.07 fold enrichment (6-mer frequency, TF over GST control) | binding signal (ELF1): 1.06 fold enrichment (6-mer frequency, TF over GST control) | binding signal (EHF): 1.03 fold enrichment (6-mer frequency, TF over GST control) | binding signal (SPI1): 1.05 fold enrichment (6-mer frequency, TF over GST control) | binding signal (SPIB): 1.08 fold enrichment (6-mer frequency, TF over GST control) | binding signal (ELK3): 1.22 fold enrichment (6-mer frequency, TF over GST control) | binding signal (FEV): 1.07 fold enrichment (6-mer frequency, TF over GST control) | binding signal (ETV5): 1.05 fold enrichment (6-mer frequency, TF over GST control) | binding signal (ELF4): 1.15 fold enrichment (6-mer frequency, TF over GST control) | binding signal (ETV1): 1.02 fold enrichment (6-mer frequency, TF over GST control) | binding signal (ERF): 1.15 fold enrichment (6-mer frequency, TF over GST control) | binding signal (ETS2): 1.06 fold enrichment (6-mer frequency, TF over GST control) | binding signal (SPDEF): 1.05 fold enrichment (6-mer frequency, TF over GST control) | binding signal (ETV6): 1.01 fold enrichment (6-mer frequency, TF over GST control)
